These results are taken from PubChem BioAssay (NCI).

Assay [1] in a line: NCI Yeast Anticancer Drug Screen. Data for the rad50 strain (AID 155).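 Further: 0% = growth of vehicle-only cultures of the same strain.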 To be noted: S. cerevisiae rad50 strain growth inhibition, hits give high values. A digest of the protocol: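 Cells are treated with compound, grown, and their growth is then scored against vehicle-only cultures of the same repair-deficient yeast strain.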
The nature of assay [2]: NCI Yeast Anticancer Drug Screen. Data for the mec2-1 strain (AID 157). The note with it: S. cerevisiae mec2-1 strain, hits give high values. A digest of the protocol:
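Strain: mec2-1 (DNA repair/cell cycle alteration). Compound exposure, then growth measured; inhibition expressed relative to vehicle.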

Assay [3] in a line: NCI Yeast Anticancer Drug Screen. Data for the sgs1 mgt1 strain (AID 161).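 Further: 0% = growth of cultures given vehicle only.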 The note with it: S. cerevisiae sgs1 mgt1 strain, hits give high values. A digest of the protocol:
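Test agents were incubated with a DNA-repair-mutant yeast strain. Growth was then read and compared against vehicle-treated controls.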

A short description of assay [4]: NCI Yeast Anticancer Drug Screen. Data for the cln2 rad14 strain (AID 165).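 Further: 0% = growth equal to vehicle treated cultures.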 To be noted: S. cerevisiae cln2 rad14 strain, hits give high values. A digest of the protocol: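 Compounds are applied to the cln2 rad14 yeast strain, and growth is then compared with that of vehicle-treated cultures to give inhibition.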
Assay [5] in a line: NCI Yeast Anticancer Drug Screen. Data for the bub3 strain (AID 167). The note with it: S. cerevisiae bub3 mutant strain, hits give high values. A digest of the protocol: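 Part of a panel of yeast mutants defective in DNA damage repair or cell cycle regulation. Each strain is grown with compound, and inhibition is calculated relative to solvent-treated cultures.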
A short description of assay [6]: NCI Yeast Anticancer Drug Screen. Data for the mlh1 rad18 strain (AID 175). The note with it: S. cerevisiae mlh1 rad18 strain growth inhibition, hits give high values. A digest of the protocol: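 Read-out is yeast growth inhibition, calculated against vehicle-only controls. The compound was applied to a strain engineered with DNA damage repair alterations.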
Setting [7] is: at 5.0 µM (retest, dose inferred, filed as 0.5).
Setting [8] is: at 50.0 µM (retest, dose inferred, filed as 5.0).

About 79,000 compounds went through this panel and 15% of them were active in at least one assay; those are over-represented in the sample as a whole. Unmarked numbers belong to inactive results. The source made the active and inactive calls. No stated cut-off is given here; in the data, active means growth inhibition above about 70%; inactive means the rest.

As for `CNC(=O)N(C)/N=C/c1ccc([N+](=O)[O-])o1`, the growth inhibition in assay [1] (setting [7]) is 15%; in assay [1] (setting [8]) it was 67%; in assay [1] (at 50.0 µM) it was 84.5% (active); in assay [2] (setting [7]), 4%; in assay [2] (setting [8]) it was 40%; in assay [2] (at 50.0 µM) it was 50.5%. The growth inhibition is 14% in assay [3] (setting [7]); 78% (active) in assay [3] (setting [8]); 93.5% (active) in assay [3] (at 50.0 µM); 0% in assay [4] (setting [7]); 36% in assay [4] (setting [8]); 54.6% in assay [4] (at 50.0 µM). Also, the growth inhibition in assay [5] (setting [7]) is 17%; in assay [5] (setting [8]), 55%; in assay [5] (at 50.0 µM) it was 45.5%; in assay [6] (setting [7]), 24%; in assay [6] (setting [8]) it was 76% (active); in assay [6] (at 50.0 µM), 91.8% (active).
For the molecule `OC1c2ccccc2C2(O)C1C(c1ccccc1)C(c1ccccc1)C2(O)c1ccccc1` (stereo not given), the growth inhibition in assay [1] (setting [7]) was 32%; in assay [1] (setting [8]) it was 95% (active); in assay [1] (at 50.0 µM), 96.7% (active); in assay [2] (setting [7]) it was -1%; in assay [2] (setting [8]), 97% (active); in assay [2] (at 50.0 µM), 97% (active). For the same molecule, the growth inhibition in assay [3] (setting [7]) is 25%; in assay [3] (setting [8]) it was 96% (active); in assay [3] (at 50.0 µM), 98% (active); in assay [4] (setting [7]), -4%; in assay [4] (setting [8]), 94% (active); in assay [4] (at 50.0 µM), 95.1% (active). In addition, the growth inhibition in assay [5] (setting [7]) is -1%; in assay [5] (setting [8]), 95% (active); in assay [5] (at 50.0 µM), 94.8% (active); in assay [6] (setting [7]), 30%; in assay [6] (setting [8]), 94% (active); in assay [6] (at 50.0 µM), 95.7% (active).
Consider `CCCNCC/C=C/[Si](C)(C)C`, for which the growth inhibition was -17% in assay [1] (setting [7]); 99% (active) in assay [1] (setting [8]); 98.7% (active) in assay [1] (at 50.0 µM); -9% in assay [2] (setting [7]); 99% (active) in assay [2] (setting [8]); 96.5% (active) in assay [2] (at 50.0 µM). For the same molecule, the growth inhibition in assay [3] (setting [7]) was -3%; in assay [3] (setting [8]) it was 99% (active); in assay [3] (at 50.0 µM), 97.6% (active); in assay [4] (setting [7]), 4%; in assay [4] (setting [8]), 99% (active); in assay [4] (at 50.0 µM), 98.5% (active). In addition, the growth inhibition in assay [5] (setting [7]) is -2%; in assay [5] (setting [8]), 99% (active); in assay [5] (at 50.0 µM) it was 98.8% (active); in assay [6] (setting [7]), 10%; in assay [6] (setting [8]), 99% (active); in assay [6] (at 50.0 µM) it was 98.8% (active).
As to `COC(=O)c1ccc2c(c1)C(O)NC(=O)O2` (stereo not given), the growth inhibition in assay [1] (setting [7]) is 16%; in assay [1] (setting [8]), 97% (active); in assay [1] (at 50.0 µM) it was 98.5% (active); in assay [2] (setting [7]) it was 15%; in assay [2] (setting [8]) it was 97% (active); in assay [2] (at 50.0 µM), 98% (active). For the same molecule, the growth inhibition in assay [3] (setting [7]) was 15%; in assay [3] (setting [8]), 98% (active); in assay [3] (at 50.0 µM), 98.9% (active); in assay [4] (setting [7]), 18%; in assay [4] (setting [8]) it was 98% (active); in assay [4] (at 50.0 µM), 98.5% (active). Besides, the growth inhibition in assay [5] (setting [7]) was 3%; in assay [5] (setting [8]), 95% (active); in assay [5] (at 50.0 µM) it was 98.6% (active); in assay [6] (setting [7]), 21%; in assay [6] (setting [8]) it was 97% (active); in assay [6] (at 50.0 µM), 98.5% (active).
Take `O=C(c1ccccc1)c1ccc(OCC2CO2)cc1` (stereo not given): the growth inhibition was 10% in assay [1] (setting [7]); 77% (active) in assay [1] (setting [8]); 64.3% in assay [1] (at 50.0 µM); -2% in assay [2] (setting [7]); 23% in assay [2] (setting [8]); 25% in assay [2] (at 50.0 µM). Besides, the growth inhibition was 10% in assay [3] (setting [7]); 64% in assay [3] (setting [8]); 50.4% in assay [3] (at 50.0 µM); -5% in assay [4] (setting [7]); 58% in assay [4] (setting [8]); 20.6% in assay [4] (at 50.0 µM). Besides, the growth inhibition in assay [5] (setting [7]) was -1%; in assay [5] (setting [8]), 29%; in assay [5] (at 50.0 µM) it was 12.1%; in assay [6] (setting [7]), 7%; in assay [6] (setting [8]), 74% (active); in assay [6] (at 50.0 µM) it was 71.9% (active).
Regarding `COc1ccccc1C1c2cc3c(cc2OC2(OC)COC(=O)C12)OCO3` (stereo not given), the growth inhibition in assay [1] (setting [7]) was 24%; in assay [1] (setting [8]), 58%; in assay [1] (at 50.0 µM), 9.85%; in assay [2] (setting [7]) it was 22%; in assay [2] (setting [8]), 42%; in assay [2] (at 50.0 µM) it was 0%. The growth inhibition is 11% in assay [3] (setting [7]); 42% in assay [3] (setting [8]); 1.95% in assay [3] (at 50.0 µM); 20% in assay [4] (setting [7]); 35% in assay [4] (setting [8]); 17% in assay [4] (at 50.0 µM). Besides, the growth inhibition in assay [5] (setting [7]) was 32%; in assay [5] (setting [8]) it was 54%; in assay [5] (at 50.0 µM) it was 17.2%; in assay [6] (setting [7]), 23%; in assay [6] (setting [8]), 69%; in assay [6] (at 50.0 µM), 22%.
Turning to `Cc1ccc(S(=O)(=O)C2C=CC=CC=C2)cc1`, the growth inhibition in assay [1] (setting [7]) is -156%; in assay [1] (setting [8]) it was 84% (active); in assay [1] (at 50.0 µM) it was 76.8% (active); in assay [2] (setting [7]), -51%; in assay [2] (setting [8]), 54%; in assay [2] (at 50.0 µM), 86% (active). The growth inhibition was -64% in assay [3] (setting [7]); 77% (active) in assay [3] (setting [8]); 14.7% in assay [3] (at 50.0 µM); -62% in assay [4] (setting [7]); 42% in assay [4] (setting [8]); 52% in assay [4] (at 50.0 µM). Besides, the growth inhibition in assay [5] (setting [7]) is -71%; in assay [5] (setting [8]), 66%; in assay [5] (at 50.0 µM), 71% (active); in assay [6] (setting [7]), -140%; in assay [6] (setting [8]) it was 87% (active); in assay [6] (at 50.0 µM), 82% (active).
As to `O=C1c2ccccc2C(=O)N1CCn1ccc(NC(c2ccccc2)(c2ccccc2)c2ccccc2)nc1=O`, the growth inhibition was 48% in assay [1] (setting [7]); 48% in assay [1] (setting [8]); 66.3% in assay [1] (at 50.0 µM); 28% in assay [2] (setting [7]); 28% in assay [2] (setting [8]); 74.9% (active) in assay [2] (at 50.0 µM). The growth inhibition is 50% in assay [3] (setting [7]); 50% in assay [3] (setting [8]); 67.2% in assay [3] (at 50.0 µM); 5% in assay [4] (setting [7]); 5% in assay [4] (setting [8]); 80.6% (active) in assay [4] (at 50.0 µM). Moreover, the growth inhibition was 27% in assay [5] (setting [7]); 27% in assay [5] (setting [8]); 79.2% (active) in assay [5] (at 50.0 µM); 44% in assay [6] (setting [7]); 44% in assay [6] (setting [8]); 65.3% in assay [6] (at 50.0 µM).
Turning to `O=C(NC1(OC(=O)c2ccc(Cl)cc2)CC1)c1ccc(Cl)cc1`, the growth inhibition is 6% in assay [1] (setting [7]); 97% (active) in assay [1] (setting [8]); 97.8% (active) in assay [1] (at 50.0 µM); 14% in assay [2] (setting [7]); 98% (active) in assay [2] (setting [8]); 97.9% (active) in assay [2] (at 50.0 µM). For the same molecule, the growth inhibition in assay [3] (setting [7]) was 15%; in assay [3] (setting [8]) it was 91% (active); in assay [3] (at 50.0 µM) it was 95.5% (active); in assay [4] (setting [7]) it was 25%; in assay [4] (setting [8]), 97% (active); in assay [4] (at 50.0 µM), 97.5% (active). The growth inhibition is -8% in assay [5] (setting [7]); 98% (active) in assay [5] (setting [8]); 97.1% (active) in assay [5] (at 50.0 µM); 24% in assay [6] (setting [7]); 97% (active) in assay [6] (setting [8]); 96.8% (active) in assay [6] (at 50.0 µM).
`c1cc2cc(Cc3ccc4[nH]ccc4c3)ccc2[nH]1`: the growth inhibition in assay [1] (setting [7]) is 21%; in assay [1] (setting [8]), 26%; in assay [1] (at 50.0 µM), 12.2%; in assay [2] (setting [7]) it was 21%; in assay [2] (setting [8]), 36%; in assay [2] (at 50.0 µM), 11.4%. Besides, the growth inhibition was 25% in assay [3] (setting [7]); 19% in assay [3] (setting [8]); 13% in assay [3] (at 50.0 µM); 16% in assay [4] (setting [7]); 10% in assay [4] (setting [8]); -1.1% in assay [4] (at 50.0 µM). Also, the growth inhibition in assay [5] (setting [7]) was 12%; in assay [5] (setting [8]), 16%; in assay [5] (at 50.0 µM), 43.2%; in assay [6] (setting [7]), 32%; in assay [6] (setting [8]), 41%; in assay [6] (at 50.0 µM), 92.2% (active).
